The values below come from PubChem BioAssay (NCI).

Each structure is given as a SMILES string. The panel holds about 83,000 compounds, 20% with a hit somewhere; the sample as a whole holds those more often.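 Cell lines were cultured in 96-well plates, exposed to a single compound concentration, and assessed for percent growth 48 hours later.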 Values without a mark were called inactive. Active and inactive are the calls of the source. How the source made its calls: active means growth percent below 10; inactive means the rest.

The assay has as its system A498 renal. In words: NCI-60 one-dose screen, 48 h (100 = growth as untreated, 0 = no growth, -100 = all killed). The note with it: 10 µM unless noted.
For the compound `COc1cc(OC)cc(C2=C3CC[C@@H]4[C@H](CC[C@]5(C)C(=O)CC[C@@H]45)C3=CC3C(O)c4cccnc4N4C(=O)COC234)c1` (stereo not given in full), the growth was 91.6%.

Consider `CC(=O)Cc1nsc(NC(=O)c2cc(-c3cc(Cl)cc(Cl)c3)oc2C)n1`, for which the growth is 103%.

As for `CCOC(=O)c1cn2ncnc(Oc3ccc(NC(=O)NC4CCCCC4)c(Cl)c3)c2c1C`, the growth was 76.5%.

For `Cc1nnc(NC(=O)c2nc(S(=O)(=O)Cc3ccc(F)cc3)ncc2Cl)s1`, the growth was 115%.

As for `C#CCOc1ccc2ncnc(Nc3ccc(NC(=O)CCl)cc3)c2c1`, the growth was 55.9%.

As for `CCOC(=O)C#Cc1c(C(=O)OCC)nnn1[C@@H]1O[C@H](CO)[C@H]2OC3(CCCCC3)O[C@H]21`, the growth is 110%.

As to `C/C(=N/O)c1ccc(F)cc1`, the growth was 111%.

With `CCOC(=O)Cn1c(O)c(N=Nc2ccc(S(N)(=O)=O)cc2)c2cc(Br)ccc21`, the growth is 91.4%.

As to `Cc1nc(N2CCOCC2)sc1S(N)(=O)=O`, the growth was 93.4%.

As for `COc1ccc(OC)c(C(=O)/C=C/c2cc3c(c(OC)c2OC)OCO3)c1`, the growth was 69.9%.

Regarding `O=c1oc2ccccc2cc1C1=NN=C(SCc2ccccc2)SC1`, the growth was 119%.

Consider `COc1ccc(C(=S)N2CCN(c3ccccc3Cl)CC2)cc1OC`, for which the growth was 94.6%.

Regarding `Cc1ccc(/C=C2\CN(C(=O)OC(C)(C)C)C/C(=C\c3ccc(C)cc3)C2=O)cc1`, the growth was 67.6%.

Consider `O=C(Nc1nn(-c2ccc(Cl)cc2Cl)nc1-c1ccccc1)c1ccccc1`, for which the growth was 116%.

On to `CCN(CC)c1ccc(/C=C/C(=O)c2ccc(Nc3nc(Nc4ccccc4)nc(Nc4ccccc4)n3)cc2)cc1`, for which the growth was 30.3%.

Regarding `COC(=O)[C@H]1CCCN1C[C@@H](O)CN1C(=O)/C(=C\c2cc(OC)c(OC)c(OC)c2)c2ccccc21`, the growth was 113%.

For the compound `CN(C)c1ccc(Nc2cc(-c3cccc(OC(F)(F)F)c3)nc3ccc(N4CCCC4)cc23)cc1`, the growth is 98.3%.

With `O=C(Nc1cc(Cl)ccc1O)c1ccc(Nc2ccnc(C(F)(F)F)c2)cc1`, the growth is 35.8%.

Consider `COc1cc(OC)c2sc(-c3ccc(-n4cncc4-c4ccc(OC)c(OC)c4)cc3)nc2c1`, for which the growth was 56.3%.

As to `O=C1c2cccnc2C(=O)c2c1c(C(=O)NCCCN1CCCCC1)c1ccccn21`, the growth is -78.1% (active).

Regarding `CCOC(=O)c1ccc2[nH]c(O)c(C(=Nc3ccc(N(C)C(=O)CN4CCN(C)CC4)cc3)c3ccccc3)c2c1`, the growth was -59.9% (active).

For the compound `CCN1C(=O)N(CC)C2C1NN=c1s/c(=C\c3cccc([N+](=O)[O-])c3)c(=O)n12` (stereo not given), the growth was 13%.

Take `CC1=C(Nc2ccc(N3CCN(C)CC3)cc2)C(=O)c2cncnc2C1=O`: the growth is 113%.

Regarding `O=C1Nc2ccc(Br)cc2/C1=N/c1n[nH]c(=S)s1`, the growth was 92.4%.

Take `CCN(c1ccc(Cl)cc1)c1nc(-c2ccc([N+](=O)[O-])cc2)cs1`: the growth was 63.8%.

Take `C=C(C)[C@@H]1CC[C@]2(C)[C@H](CC=C3[C@@H]4[C@H](C)[C@@H](C)CC[C@]4(CO)CC[C@]32C)[C@@]1(C)CCCN`: the growth was 72.5%.

In the case of `O=C(/C=C(/C=C/c1cccc2[nH]ccc12)OB(F)F)/C=C/c1cccc2[nH]ccc12`, the growth was -35.2% (active).

Take `CCN1CC(=O)N(/N=C2\C(=O)Nc3ccccc32)C1=S`: the growth is 82.4%.

For `CCN1CCN(c2cc(C(=O)Nc3nc(-c4cc(OC)c(OC)c(OC)c4)cs3)cc(C(F)(F)F)c2)CC1`, the growth is 73.5%.

`COc1ccc(-c2nc(/C=C3\SC(=NCc4ccccc4)NC3=O)c3ccccn23)cc1`: the growth was -7.6% (active).

In the case of `CCOC(=O)C(=Cc1cccc(Br)c1)C(=O)OCC`, the growth is 95.1%.

With `N#CC1=C(N)Oc2c(sc3c(F)cccc23)C1c1ccc(F)cc1` (stereo not given), the growth was 23.2%.

On to `CCOc1nc(-c2ccccc2)cc2c(O)c(C(=O)NN)[nH]c(=O)c12`, for which the growth was 115%.

For the compound `O=C1c2cccc(NCCN=Cc3cc(O)ccc3O)c2C(=O)c2c(NCCN=Cc3cc(O)ccc3O)cccc21`, the growth was -48.6% (active).

For `C=CCn1cc(-c2nc3ccccc3s2)c2cc(-c3ccc4c5c(cccc35)C(=O)N(N)C4=O)ccc21`, the growth is 106%.

For the compound `CCOC(=O)CNP(=O)(OC[C@@H](Cc1ccccc1)NC(=O)c1cc2ccccc2s1)Oc1ccccc1` (stereo not given in full), the growth was 38.5%.

`CCC(=C(c1ccc(OCCN2CCCC2)cc1)c1ccc(OCCN2CCCC2)cc1)c1ccc(Cl)cc1`: the growth is 46.8%.

Take `Oc1c(Cl)cc(Cl)c2ccc(Cn3cc(-c4ccc(C(F)(F)F)cc4)nn3)nc12`: the growth is 83.7%.

`O=C(NCCCCNC(=O)OCc1ccc2c(Cl)cc(Cl)c(O)c2n1)OCc1ccc2c(Cl)cc(Cl)c(O)c2n1`: the growth was -1.85% (active).

With `CCN(CC)CCNC(=O)c1cn2ncnc(Oc3ccc(NC(=O)Nc4ccc(Cl)c(C(F)(F)F)c4)c(F)c3)c2c1C`, the growth is 21.1%.
